Where “and” joins values, the source holds several entries; their conditions need not be identical. Identical values can stand only once. The source holds several records for some structures; these can differ, active in one and inactive in another. Calls of active or inactive are those of the source. Unless noted, the rule behind the calls is not given here.
What was measured:
[1] = test system: Wnt5a (protein binding on small-molecule microarray); test: small molecules binding Wnt5a protein – biophysical, small-molecule microarray, 635/667 nm fluorescence, primary screen (AID 1142); conditions: 635 nm fluorescence, higher = more signal;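 note: fluorescence read at 667 nm with signal to noise per printed feature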
[2] = ATP-based viability of Huh7 replicon cells – cell-based, CellTiter-Glo luminescence, basal, 48 h, cytotoxicity control for HCV replication inhibitor project, primary screen (AID 1143); conditions: higher = more signal, called active from +8 up or from −8 down;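 note: Huh7 hepatoma cells carrying a hepatitis C replication reporter with no stimulus; test concentration not given here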
[3] = Pseudomonas biofilm growth suppression – PAO1 strain, BacTiter-Glo luminescence, LB-PBS, primary screen (AID 1144); conditions: P. aeruginosa PAO1 biofilm, 12 h, higher = more signal
[4] = basal CRE-LacZ reporter activity in PC12 – cell-based, unstimulated, primary screen (AID 1145); conditions: no forskolin, luminescence, 4.5 h, higher = more signal, called active from +8 up or from −8 down
[5] = forskolin-driven CRE-LacZ activity in PC12 – cell-based, CRE-LacZ reporter, forskolin-stimulated, primary screen (AID 1146); conditions: luminescence, 4.5 h, higher = more signal, called active from +8 up or from −8 down;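 note: PC12 cells with 6xCRE LacZ reporter stimulated by forskolin 10 µM; beta-galactosidase reporter signal reflecting CREB driven transcription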
[6] = molecular target: Streptavidin (Streptomyces avidinii) (UniProt P22629); test: compounds binding control protein streptavidin – biophysical, small-molecule microarray, 635/667 nm fluorescence, artefact control for SMM compound annotation, primary screen (AID 1147); conditions: higher = more signal;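 note: signal reflects streptavidin binding to arrayed compounds as a control protein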
Sequence of Streptavidin (Streptomyces avidinii) (P22629 whole entry, looked up): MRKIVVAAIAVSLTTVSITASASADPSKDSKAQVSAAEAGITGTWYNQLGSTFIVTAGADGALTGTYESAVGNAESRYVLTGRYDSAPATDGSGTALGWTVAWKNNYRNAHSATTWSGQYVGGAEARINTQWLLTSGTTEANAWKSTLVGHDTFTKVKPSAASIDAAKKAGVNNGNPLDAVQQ

[7] = probe aInhba binding on compound microarray – biochemical, small-molecule microarray, 635/667 nm fluorescence, primary screen (AID 1148); conditions: higher = more signal;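 note: score merges 667nm spot fluorescence with signal-to-noise for antibody binding to printed compounds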
[8] = molecular target: Torsin-1A (Homo sapiens) (UniProt O14656); test: TOR1A wild-type binding on microarray – cell lysate, small-molecule microarray, lysate, 635/667 nm, primary screen (AID 1149); conditions: COS7 hTOR1A-WT lysate, 635 nm fluorescence, higher = more signal
Sequence of Torsin-1A (Homo sapiens) (O14656 whole entry, looked up): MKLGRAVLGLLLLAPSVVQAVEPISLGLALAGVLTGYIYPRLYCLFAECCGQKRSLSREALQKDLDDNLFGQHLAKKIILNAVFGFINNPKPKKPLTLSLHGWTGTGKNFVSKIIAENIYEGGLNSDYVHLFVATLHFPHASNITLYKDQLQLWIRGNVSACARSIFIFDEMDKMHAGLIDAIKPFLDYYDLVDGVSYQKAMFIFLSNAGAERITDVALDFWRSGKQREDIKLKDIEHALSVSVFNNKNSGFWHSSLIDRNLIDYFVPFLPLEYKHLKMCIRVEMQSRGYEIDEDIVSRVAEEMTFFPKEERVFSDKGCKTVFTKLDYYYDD

[9] = molecular target: Torsin-1A (Homo sapiens) (UniProt O14656); test: torsin A mutant lysate binding on microarrays – cell lysate, small-molecule microarray, COS7 lysate, 635/667 nm fluorescence, primary screen (AID 1150); conditions: COS7 hTOR1A mutant lysate, 635 nm fluorescence, higher = more signal;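 note: score pools 667 nm emission and signal to noise measuring lysate protein binding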
[10] = test system: Sonic hedgehog protein (Shh); test: Sonic hedgehog microarray binding compounds – biochemical, small-molecule microarray, 635/667 nm fluorescence, primary screen (AID 1151); conditions: 635 nm fluorescence, higher = more signal;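 note: Shh protein binding to compounds spotted on small-molecule microarray slides; score combines spot fluorescence intensity with signal-to-noise across triplicate slides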
[11] = optical density shifts of acrAB sulA E. coli – strain DRC41, OD650, 48 h, E. coli filamentation inducer project, primary screen (AID 1152); conditions: higher = more signal, called active from +8 up or from −8 down;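 note: E. coli MC1000 strain DRC41 lacking acrAB efflux pump and sulA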
[12] = probe aLefty1 binding on compound microarray – biochemical, small-molecule microarray, 635/667 nm fluorescence, primary screen (AID 1153); conditions: higher = more signal;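 note: score merges spot fluorescence with signal-to-noise ratio from the scanned slide images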
[13] = plasmodial surface anion channel blockers, osmotic lysis – cell-based, P. falciparum Indochina, OD700, 1 h, primary screen (AID 1154); conditions: P. falciparum Indochina infected RBC osmotic lysis, higher = more signal, called active from +8 up or from −8 down
[14] = plasmodial surface anion channel blockers, osmotic lysis – cell-based, P. falciparum Indochina, OD700, 2 h, primary screen (AID 1155);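 note: lysis reports solute entry through the parasite surface anion channel PSAC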; conditions: P. falciparum Indochina infected erythrocytes, higher = more signal, called active from +8 up or from −8 down
[15] = changes in parasitized red cell lysis, either direction – P. falciparum Indochina, OD700, 3 h, PSAC antagonist project, primary screen (AID 1156); conditions: P. falciparum-infected erythrocytes, osmotic lysis, higher = more signal, called active from +8 up or from −8 down
[16] = plasmodial surface anion channel blockers, osmotic lysis – cell-based, P. falciparum Indochina, OD700, 18 h, primary screen (AID 1157); conditions: P. falciparum Indochina infected erythrocytes, osmotic lysis OD700, 18 h; higher = more signal, called active from +8 up or from −8 down
[17] = S6 kinase pathway phospho-S6 level changes – cell-based, A549, cytoblot, luminescence, serum-stimulated, primary screen (AID 1158); conditions: 5 h, higher = more signal;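 note: serum-stimulated A549 lung adenocarcinoma cells; signal is phosphorylated S6 detected by cytoblot immunostaining with HRP secondary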
[18] = molecular target: NADPH oxidase 2 (Homo sapiens) (UniProt P04839); test: compounds shifting NOX2 Amplex Red fluorescence – cell-based, HEK293-NOX2, PMA-stimulated, NOX inhibitor project, primary screen (AID 1159); conditions: 45 min, higher = more signal, called active from +8 up or from −8 down; note: test concentration not given here
Sequence of NADPH oxidase 2 (Homo sapiens) (P04839 whole entry, looked up): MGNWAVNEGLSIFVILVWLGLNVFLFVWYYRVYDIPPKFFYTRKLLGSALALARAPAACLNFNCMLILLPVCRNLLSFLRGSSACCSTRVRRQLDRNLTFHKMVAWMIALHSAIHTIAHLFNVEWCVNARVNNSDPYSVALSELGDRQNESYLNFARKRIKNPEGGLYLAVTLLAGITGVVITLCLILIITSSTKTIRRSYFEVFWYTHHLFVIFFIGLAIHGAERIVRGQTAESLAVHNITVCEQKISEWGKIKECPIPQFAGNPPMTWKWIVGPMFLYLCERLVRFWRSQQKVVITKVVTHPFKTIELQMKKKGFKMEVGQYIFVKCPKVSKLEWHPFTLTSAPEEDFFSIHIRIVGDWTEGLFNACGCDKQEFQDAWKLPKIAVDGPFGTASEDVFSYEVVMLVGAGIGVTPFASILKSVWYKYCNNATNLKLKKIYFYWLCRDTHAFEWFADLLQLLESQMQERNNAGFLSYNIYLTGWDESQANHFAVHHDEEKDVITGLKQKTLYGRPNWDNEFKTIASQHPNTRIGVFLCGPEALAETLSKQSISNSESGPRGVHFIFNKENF

[19] = molecular target: NADPH oxidase 4 (Homo sapiens) (UniProt Q9NPH5); test: compounds shifting NOX4 Amplex Red fluorescence – cell-based, HEK293-NOX4, tetracycline-induced, NOX inhibitor project, primary screen (AID 1160); conditions: HEK293-NOX4, Amplex Red H2O2 fluorescence, 45 min; higher = more signal, called active from +8 up or from −8 down
Sequence of NADPH oxidase 4 (Homo sapiens) (Q9NPH5 whole entry, looked up): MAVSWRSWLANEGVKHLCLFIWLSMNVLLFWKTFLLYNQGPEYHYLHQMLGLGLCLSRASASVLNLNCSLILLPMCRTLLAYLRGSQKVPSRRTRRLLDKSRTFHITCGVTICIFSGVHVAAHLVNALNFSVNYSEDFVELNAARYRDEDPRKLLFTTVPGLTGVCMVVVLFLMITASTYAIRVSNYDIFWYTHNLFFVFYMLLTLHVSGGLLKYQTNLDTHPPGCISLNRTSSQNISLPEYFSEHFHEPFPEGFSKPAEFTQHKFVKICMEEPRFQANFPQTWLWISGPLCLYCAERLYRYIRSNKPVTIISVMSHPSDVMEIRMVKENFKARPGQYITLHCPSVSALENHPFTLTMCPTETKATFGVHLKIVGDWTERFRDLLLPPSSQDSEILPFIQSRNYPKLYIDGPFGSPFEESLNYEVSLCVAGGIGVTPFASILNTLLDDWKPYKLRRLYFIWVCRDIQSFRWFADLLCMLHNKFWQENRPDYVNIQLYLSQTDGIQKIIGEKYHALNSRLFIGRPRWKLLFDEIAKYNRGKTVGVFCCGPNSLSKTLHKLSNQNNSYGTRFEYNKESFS

[20] = molecular target: NADPH oxidase 5 (Homo sapiens) (UniProt Q96PH1); test: compounds shifting NOX5 Amplex Red fluorescence – cell-based, HEK293-NOX5, NOX inhibitor project, primary screen (AID 1161); conditions: HEK293-NOX5, ionomycin, 45 min, higher = more signal
Sequence of NADPH oxidase 5 (Homo sapiens) (Q96PH1 whole entry, looked up): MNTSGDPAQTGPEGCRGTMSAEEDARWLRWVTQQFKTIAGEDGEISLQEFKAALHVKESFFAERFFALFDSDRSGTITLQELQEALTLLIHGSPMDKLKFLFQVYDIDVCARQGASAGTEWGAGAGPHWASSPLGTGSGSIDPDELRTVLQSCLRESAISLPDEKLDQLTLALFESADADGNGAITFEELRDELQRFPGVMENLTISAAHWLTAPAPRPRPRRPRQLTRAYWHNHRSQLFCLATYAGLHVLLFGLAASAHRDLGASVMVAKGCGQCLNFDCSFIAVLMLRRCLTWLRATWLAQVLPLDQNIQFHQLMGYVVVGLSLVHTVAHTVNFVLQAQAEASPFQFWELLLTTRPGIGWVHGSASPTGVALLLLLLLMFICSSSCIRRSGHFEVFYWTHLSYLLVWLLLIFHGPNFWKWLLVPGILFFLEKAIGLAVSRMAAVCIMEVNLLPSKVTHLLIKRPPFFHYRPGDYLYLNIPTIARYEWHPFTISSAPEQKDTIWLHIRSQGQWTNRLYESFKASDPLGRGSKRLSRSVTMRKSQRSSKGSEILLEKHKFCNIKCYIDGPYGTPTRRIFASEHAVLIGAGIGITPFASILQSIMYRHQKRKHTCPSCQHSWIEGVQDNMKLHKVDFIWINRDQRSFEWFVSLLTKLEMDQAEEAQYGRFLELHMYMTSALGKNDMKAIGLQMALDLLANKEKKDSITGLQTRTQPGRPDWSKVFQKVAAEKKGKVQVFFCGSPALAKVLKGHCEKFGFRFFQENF

Compound | composite z-score [1] | z-score [2] | z-score [3] | z-score [4] | z-score [5] | composite z-score [6] | composite z-score [7] | composite z-score [8] | composite z-score [9] | composite z-score [10] | z-score [11] | composite z-score [12] | z-score [13] | z-score [14] | z-score [15] | z-score [16] | z-score [17] | z-score [18] | z-score [19] | z-score [20]
CCOC(=O)c1ccc(NC(=O)O[C@H]2[C@H](OC(=O)Nc3ccccc3)[C@@H](OC(=O)Nc3ccccc3)[C@@H](OC)O[C@@H]2CO)cc1 | 0.493 and 0.437 | -4.44 (inactive) and -4.14 (inactive) | 0.0469 (inactive) and -1.32 (inactive) | 1.55 (inactive) and -0.552 (inactive) | -1.38 (inactive) and -1.61 (inactive) | 1.64 and 0.53 | 0.333 and 0.0982 | 1.19 and 0.89 | 0.556 and 0.56 | 0.955 and 1.97 | -1.16 (inactive) and -0.655 (inactive) | 0.507 and 0.394 | 5.55 (inactive) and 14.7 (active) | 1.05 (inactive) and 2.32 (inactive) | 0.199 (inactive) and 1.28 (inactive) | 0.764 (inactive) and 0.888 (inactive) | 0.139 and 0.0102 | 0.0131 (inactive) and -4.33 (inactive) | -0.578 (inactive) and -1.01 (inactive) | -0.851 and -1.69
CCOC(=O)[C@H](CC(C)C)NC(=O)CCC1CC(OC(=O)NCc2cccc3ccccc23)CC2(CCCC(COC(=O)NCc3ccccc3)O2)O1 (stereo not given in full) | -0.147 | -0.649 (inactive) | -0.583 (inactive) | 0.286 (inactive) | 1.5 (inactive) | -0.339 | 0.0038 | -1.07 | -0.964 | -0.0293 | -0.42 (inactive) | -0.393 | 0.56 (inactive) | -0.166 (inactive) | -1.33 (inactive) | 0.097 (inactive) | -0.194 | 0.209 (inactive) | 0.0251 (inactive) | 0.281
C=CCN(CCCC)C(=O)C(c1cccs1)N(CCOCCO)C(=O)/C=C\C(=O)O (stereo not given) | -0.582 and -0.146 | -0.259 (inactive) and -0.0074 (inactive) | -0.801 (inactive) and -0.86 (inactive) | -0.891 (inactive) and 0.0564 (inactive) | -0.43 (inactive) and -0.359 (inactive) | -0.915 and -0.578 | -0.0313 and -0.0791 | -0.289 and 0.536 | 1.73 and -0.144 | -0.127 and -0.197 | 1.59 (inactive) and 1.84 (inactive) | -0.275 and -0.127 | -0.0592 (inactive) and -0.28 (inactive) | -0.832 (inactive) and -0.75 (inactive) | -0.114 (inactive) and 0.0221 (inactive) | -1.22 (inactive) and -1.27 (inactive) | 1.05 and 1.65 | 0.0943 (inactive) and 0.209 (inactive) | -0.73 (inactive) and -0.71 (inactive) | 0.465 and -0.0314
CCCC[C@@H]1CN2[C@@H](CC[C@@H](C)[C@@H]2c2ccc(Br)cc2)C(=O)O1 | -0.0248 and 0.0673 | -0.216 (inactive) and -0.116 (inactive) | 0.283 (inactive) and 1.16 (inactive) | -0.704 (inactive) and 1.1 (inactive) | 0.693 (inactive) and 0.189 (inactive) | 0.119 and 0.117 | -0.101 and 0.0074 | 0.434 and -0.0758 | 0.458 and 0.139 | 0.611 and 0.993 | -0.247 (inactive) and -1.23 (inactive) | -0.0601 and -0.0141 | 0.952 (inactive) and 1.74 (inactive) | -0.255 (inactive) and 0.94 (inactive) | 0.0015 (inactive) and -0.273 (inactive) | 0.367 (inactive) and 0.443 (inactive) | -1.02 and -0.612 | 1.18 (inactive) and -0.0488 (inactive) | 0.883 (inactive) and 0.821 (inactive) | 0.637 and 0.0426
C=CCN(Cc1ccccc1)C(=O)C1N(c2ccc(CCO)cc2)C(=O)C2C(C(=O)O)C3C=CC21O3 (stereo not given) | -0.588 and -0.549 | 0.012 (inactive) and -0.668 (inactive) | -0.231 (inactive) and -1.01 (inactive) | 0.195 (inactive) and -0.899 (inactive) | 0.892 (inactive) and -0.29 (inactive) | -1.49 and -1.35 | -0.273 and -0.206 | -2.02 and -4.14 | -3.2 and -2.45 | -1.7 and -1.87 | 0.458 (inactive) and 1.31 (inactive) | -0.289 and -0.27 | 1.25 (inactive) and 1.16 (inactive) | 0.401 (inactive) and 0.572 (inactive) | 0.0406 (inactive) and -0.339 (inactive) | -0.157 (inactive) and 0.382 (inactive) | -0.0071 and 0.775 | 0.819 (inactive) and 0.498 (inactive) | -1.13 (inactive) and -0.149 (inactive) | 0.865 and 0.168
C=CCN(Cc1ccccc1)C(=O)C1N(CCOCCO)C(=O)C2C(C(=O)O)C3C=CC21O3 (stereo not given) | -0.0792 and -1.24 | -2.27 (inactive) and 0.247 (inactive) | -0.0168 (inactive) | -0.484 (inactive) and -0.753 (inactive) | -0.347 (inactive) and -0.736 (inactive) | -1.36 and -1.24 | -0.282 and -0.0645 | -2.62 and -3.49 | -1.89 and -3.16 | -1.64 and -2 | 2.01 (inactive) and 0.924 (inactive) | 0.0429 and 0.101 | -0.451 (inactive) and 0.417 (inactive) | -1.31 (inactive) and -0.103 (inactive) | -1.39 (inactive) and -0.519 (inactive) | -1.71 (inactive) and 0.0394 (inactive) | 0.506 and 0.245 | 1.22 (inactive) and 0.583 (inactive) | -0.586 (inactive) and -2.52 (inactive) | 0.93 and -0.825

From PubChem BioAssay
